Screening results from PubChem.
Compounds with a hit are over-represented: about 6.7% of the library has one in this group of screens.
C diff growth: blocks growth of Clostridium difficile | Clostridium difficile clinical isolate growth, OD600, 24 h; hits give low values | growth activity, negative = inhibition, % at 16 µg/mL (by protocol) | 0.25% of 86,000 active | AID 1259249;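 active = mean growth activity at or below -80% and every replicate also at or below -80%; inconclusive = mean at or below -80% but some replicate above -80%; inactive = mean growth activity above -80%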;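 also: 0% = DMSO wells and -100% = levofloxacin 16 µg/mL wells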
Pf Dd2 inh: P. falciparum Dd2 growth inhibition; activity change, % at 10 µM; 2.3% of 94,000 active; AID 1159554; SYBR Green, 72 h; hits give low values; in the data active = activity change below about -80%; inconclusive = no clear call, values can overlap the other calls
Tcruzi prolif: blocks T. cruzi growth in NIH3T3 culture | inhibition, % at 8.34 µM | 5.9% of 77,000 active | T. cruzi beta-gal in NIH3T3, GalScreen luminescence, 90 h;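 active = mean inhibition above about 93%, with at least 55% of replicates each passing it, limit read from the data, passing the limit was not always enough; inconclusive = only one of those two conditions holds; inactive = neither condition holds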
Active calls of the source: *; ? = inconclusive; . = no result given.

SMILES	C diff growth	Pf Dd2 inh	Tcruzi prolif
C[C@@H]1CN([C@@H](C)CO)C(=O)c2c(c3ccccc3n2C)-c2ccccc2CO[C@@H]1CN(C)C(=O)Nc1cccc(Cl)c1Cl	54	-92*	.
CO[C@H]1CN(C)C(=O)c2ccc(NC(=O)c3ccc(-c4ccccc4)cc3)cc2OC[C@@H](C)NC[C@H]1C	.	-86*	62
C/C=C/c1ccc2c(c1)O[C@@H](CN(C)C(=O)c1cccc(F)c1)[C@@H](C)CN([C@H](C)CO)S2(=O)=O	1	-40	47
CO[C@H]1CN(C)C(=O)c2ccc(NC(=O)C3CC3)cc2OC[C@H](C)N(Cc2nccs2)C[C@@H]1C	.	.	-11
CC(C)NC(=O)Nc1ccc2c(c1)C(=O)N([C@H](C)CO)C[C@@H](C)[C@H](CN(C)S(=O)(=O)c1ccc(Cl)cc1)OCCCC[C@@H](C)O2	10	-76	72
C[C@@H]1CN([C@H](C)CO)C(=O)c2cccc(NC(=O)CCCCCC(=O)Nc3ccccc3N)c2O[C@@H]1CN(C)Cc1ccc(-c2ccccc2)cc1	6	-89*	.
COc1ccc2c3c(n(C)c2c1)[C@H](CO)NCC31CCN(Cc2ccccc2F)CC1	14	?	.
CN(C)CCCNC(=O)C[C@H]1CC[C@H](NC(=O)Cc2cccnc2)[C@@H](CO)O1	.	11	10
O=C(Nc1ccc(C(F)(F)F)cc1)N[C@H]1CC[C@H](CCNC(=O)c2ccccc2F)O[C@H]1CO	1	-12	5
O=C(c1cccc(F)c1)N1CC[C@@H]2[C@H](CO)Nc3ccc(C#Cc4cccc(F)c4)cc3[C@@H]21	60	-37	93
COCC(=O)N1CCC2(CC1)CN(Cc1ccccc1Cl)[C@H](CO)c1[nH]c3cc(OC)ccc3c12	-3	-83*	.
C[C@@H]1CN([C@H](C)CO)C(=O)c2cc(NC(=O)Nc3ccc(F)cc3)ccc2O[C@@H](C)CCCCO[C@H]1CN(C)S(=O)(=O)c1ccccc1	4	-76	?
Cc1ccc(S(=O)(=O)N(C)C[C@H]2OCCCC[C@H](C)Oc3ccc(NC(=O)c4ccccc4)cc3C(=O)N([C@H](C)CO)C[C@H]2C)cc1	.	-81*	71
C[C@@H]1CN([C@@H](C)CO)C(=O)c2c(c3ccccc3n2C)-c2ccccc2CO[C@@H]1CN(C)Cc1ccc2c(c1)OCO2	18	-83*	.
CN1C(=O)c2cc(NC(=O)C3CC3)ccc2OC[C@H]2O[C@@H](CC(=O)NCc3cccc(F)c3)CC[C@@H]21	0	-16	17
COc1ccc(NC(=O)N(C)C[C@H]2OCCCC[C@H](C)Oc3ccc(NC(=O)Cc4ccccc4)cc3C(=O)N([C@H](C)CO)C[C@H]2C)cc1	0	-87*	-4
C[C@H]1CCCCO[C@@H](CN(C)C(=O)CCCN(C)C)[C@@H](C)CN([C@@H](C)CO)C(=O)c2cc(NS(C)(=O)=O)ccc2O1	-4	22	-7
COc1ccc(S(=O)(=O)N(C)C[C@H]2OCCCC[C@H](C)Oc3ccc(NS(=O)(=O)c4ccc(Cl)cc4)cc3C(=O)N([C@@H](C)CO)C[C@H]2C)cc1	1	-88*	.
COc1ccc2c3c([nH]c2c1)[C@H](CO)N(Cc1ccncc1)CC31CN(Cc2ccc(-c3ccccn3)cc2)C1	5	-89*	.
COc1ccc2c3c([nH]c2c1)[C@H](CO)N(C(=O)Nc1cccc(F)c1)CC31CN(S(=O)(=O)c2cccc(C)c2)C1	0	-51	.
COc1ccc(NC(=O)N(C)C[C@H]2Oc3ccc(NC(=O)c4ccncc4)cc3C(=O)N([C@@H](C)CO)C[C@@H]2C)cc1	-2	-2	31
CCCNC(=O)N(C)C[C@H]1Oc2ncc(/C=C/c3ccccc3)cc2C(=O)N([C@H](C)CO)C[C@@H]1C	2	-47	93
C[C@]12CCC3C4(C=CC5(C=C4C(=O)C4CCCCC4)C[C@@H](O)CC[C@]35C)C1CC[C@@]2(O)CN1CCC(n2c(=O)[nH]c3ccccc32)CC1 (some centres not stated)	-13	.	.
Cc1ccc(S(=O)(=O)Nc2ccc3c(c2)CC(=O)N([C@@H](C)CO)C[C@H](C)[C@@H](CN(C)Cc2ccc(C(=O)Nc4ccccc4N)cc2)O3)cc1	1	-85*	.
COC(=O)C[C@@H]1CC[C@@H]2[C@H](COc3ccc(NC(=O)c4ccc(OC)cc4)cc3C(=O)N2C)O1	-2	-6	6
SMILES	C diff growth	Pf Dd2 inh	Tcruzi prolif
C[C@@H]1CN([C@H](C)CO)C(=O)c2cccc(NC(=O)Nc3ccc4c(c3)OCO4)c2O[C@H]1CN(C)C(=O)Nc1cccc2ccccc12	-2	12	9
CCCNC(=O)N1CC2(CCN(C(=O)CN(C)C)CC2)c2c(n(C)c3cc(OC)ccc23)[C@H]1CO	-4	-88*	.
COc1ccc2c3c(n(C)c2c1)[C@@H](CO)N(CC1CCCC1)CC31CCN(C(=O)Nc2ccccc2)CC1	44	-84*	.
CO[C@@H]1CN(C)C(=O)c2ccc(NC(=O)c3cccc(Oc4ccccc4)c3)cc2OC[C@@H](C)NC[C@H]1C	-11	-72	-76
C/C=C/c1cnc2c(c1)C(=O)N([C@H](C)CO)C[C@@H](C)[C@H](CN(C)S(=O)(=O)c1ccccc1F)O2	-2	-12	.
CCCN1C[C@H](C)[C@H](OC)CN(C)C(=O)c2ccc(NC(=O)c3cccc(F)c3)cc2OC[C@H]1C	.	-35	51
CC(=O)N(C)C[C@H]1Oc2ncc(C#Cc3ccccc3F)cc2C(=O)N([C@H](C)CO)C[C@@H]1C	-12	-7	-24
CCS(=O)(=O)N1CCCCN2[C@H](C1)[C@@H](c1ccc(-c3ccccc3)cc1)[C@@H]2CO	-3	-42	68
C[C@@H]1CN([C@H](C)CO)S(=O)(=O)c2ccc(C3=CCCCC3)cc2O[C@@H]1CN(C)C(=O)Nc1ccc2c(c1)OCO2	16	-15	.
CN(C)CC(=O)N1[C@H](C#N)[C@@H](c2ccc(C#CC3CC3)cc2)[C@@H]1CO	3	4	84
C[C@H](CO)N1C[C@H](C)[C@H](CN(C)Cc2ccc3c(c2)OCO3)OCCCC[C@H](C)Oc2ccc(NC(=O)Nc3ccc4c(c3)OCO4)cc2C1=O	.	-3	.
C[C@H](CO)N1C[C@H](C)[C@@H](CN(C)C(=O)Cc2ccccc2)OCCCC[C@H](C)Oc2ccc(NC(=O)Nc3ccccc3)cc2C1=O	.	24	48
O=C(Nc1ccc(F)cc1)N1CCCCN2[C@@H](CO)[C@H](c3ccc(C#CC4CC4)cc3)[C@@H]2C1	43	-55	53
O=C(C[C@H]1C=C[C@@H](NS(=O)(=O)c2ccc(F)cc2)[C@@H](CO)O1)NCc1ccncn1	.	26	-23
O=C(Cc1ccccc1)N1CC(=O)N2[C@H](CO)[C@H](c3ccc(C#CCc4ccccc4)cc3)[C@H]2C1	-15	-89*	.
CN(C)C(=O)c1ccc(-c2cccc(-c3nc(C(=O)NC4CCCCC4)cc4c3[C@@H](CCO)N([S@](=O)C(C)(C)C)C4)c2)cc1	.	-74	72
